Measured values taken from PubChem BioAssay.
The source made the active and inactive calls.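 The calls were made as follows: active = thallium flux through the channel raised or lowered by more than 3 SD from vehicle-only wells, actives on both sides; inactive = the rest.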

The compounds below were run on R275C/Slo1WT/beta2 (assay: modulators of BK channel variants, profiling panel, selectivity assay, cell-based, U2OS BacMam, thallium flux, beta subunits (AID 1259406;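 also: initial slope of Thallos dye fluorescence rise after thallium is added; log ratio against the mean of 0.3% DMSO vehicle wells on the same plate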)). Conditions: at 30 µM.

Log fold change Tl+ flux, inactive:
N=c1nc(N2CCCCC2)cc(N)n1O 0.0414
CC(C)NCC(O)COc1cccc2[nH]ccc12 (centres undefined) 0.017
CCn1cc(C(=O)O)c(=O)c2ccc(C)nc21 -0.00423
CN(C)C(=O)C(CCN1CCC(O)(c2ccc(Cl)cc2)CC1)(c1ccccc1)c1ccccc1 0.0159
Cc1cc(NS(=O)(=O)c2ccc(N)cc2)no1 -0.0702
CCCC(CCC)C(=O)O -0.0422
COc1cc(Cc2cnc(N)nc2N)cc(OC)c1OC 0.00876
COC(=O)C1=C(C)NC(C)=C(C(=O)OCCN(C)Cc2ccccc2)C1c1cccc([N+](=O)[O-])c1 (centres undefined) 0.00258
O=C(CCCN1CCC(O)(c2ccc(Cl)cc2)CC1)c1ccc(F)cc1 -0.0319
COc1ccc2cc([C@H](C)C(=O)O)ccc2c1 0.0377
COc1c2occc2cc2ccc(=O)oc12 0.00849
NC(=O)c1cccnc1 0.0115
CN/C(=C\[N+](=O)[O-])NCCSCc1ccc(CN(C)C)o1 -0.015
CNCCCN1c2ccccc2CCc2ccccc21 -0.0879
CCCC(=O)Nc1ccc(OCC(O)CNC(C)C)c(C(C)=O)c1 (centres undefined) -0.0238
O=C(O)CCc1nc(-c2ccccc2)c(-c2ccccc2)o1 0.0514
CC(C)OC(=O)C(C)(C)Oc1ccc(C(=O)c2ccc(Cl)cc2)cc1 0.0641
CC(C(=O)O)c1cccc(C(=O)c2ccccc2)c1 (centres undefined) -0.0223
CN1CCN(C2=Nc3cc(Cl)ccc3Nc3ccccc32)CC1 0.0195
